# Cruzain inh noDet – qHTS Assay for Promiscuous and Specific Inhibitors of Cruzain (without detergent); purified cruzain, Z-FR-AMC fluorescence, no detergent; Cruzipain (Trypanosoma cruzi), P25779; AID 1476, 2009; Potency, µM, inactives show max response, negative = inhibition, usual class: inhibitors; hit rate 2.3% among 200,000;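 further: plate controls were enzyme without inhibitor for no effect and buffer without enzyme for full effect; nearly all actives have a fitted effect of over 40% in size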
# Target sequence (P25779 123-467 limits assumed): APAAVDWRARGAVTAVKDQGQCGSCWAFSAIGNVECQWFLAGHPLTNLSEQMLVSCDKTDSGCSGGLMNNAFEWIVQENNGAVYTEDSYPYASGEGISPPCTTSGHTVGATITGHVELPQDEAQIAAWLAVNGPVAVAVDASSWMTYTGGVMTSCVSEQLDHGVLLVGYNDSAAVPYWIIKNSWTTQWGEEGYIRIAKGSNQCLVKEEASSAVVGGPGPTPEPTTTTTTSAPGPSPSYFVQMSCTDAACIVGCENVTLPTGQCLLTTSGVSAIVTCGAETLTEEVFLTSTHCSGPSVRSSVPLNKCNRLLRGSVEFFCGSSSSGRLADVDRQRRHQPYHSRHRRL
#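 Purified cruzain at 1.5 nM, pre-incubated 15 min with compound at room temperature in 100 mM sodium acetate pH 5.5, 5 mM DTT, 0.00005% Triton X-100. Reaction started with 2 uM Z-FR-AMC; AMC fluorescence increase over 60 s gives rate.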
# Cruzain inh Det – qHTS Assay for Promiscuous and Specific Inhibitors of Cruzain (with detergent) | purified cruzain, Z-FR-AMC fluorescence, 0.01% Triton | hit rate 0.43% among 200,000 | Cruzipain (Trypanosoma cruzi), P25779 | Potency, µM, inactives show max response, negative = inhibition, most hits filed as inhibitors;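 further: plate controls were neutral wells for no effect and buffer without enzyme for full effect; nearly all actives have a fitted effect of over 40% in size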
#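 Cruzain (1.5 nM) preincubated 15 min at RT with compound in 100 mM sodium acetate pH 5.5, 5 mM DTT, 0.01% Triton X-100. Reaction started with 2 uM Z-FR-AMC; AMC fluorescence (ex 360/em 450 nm) change over 60 s gave rate.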
# * = called active by the depositor; ? = inconclusive; ! = a repeat was not active. Sampled rows, rich in hits. Any-hit rate of the full collection: about 2.5%. The call rests on the fitted dose curve; in most records, active means well fitted curve in the direction sought with a large enough effect; inconclusive means small, poorly fitted or top-dose-only effect, or another doubt; inactive means no such curve, though single readings can be large; an effect the other way counts as inactive or inconclusive. Potency means the concentration at half of the fitted maximal effect.
SMILES,Cruzain inh noDet,Cruzain inh Det
Cc1ccc(NC(=O)Cn2c(=O)n(Cc3nc(-c4ccccc4)no3)c(=O)c3cc4c(cc32)OCO4)c(C)c1,-20%,0%
Cc1ccc(C(=O)CSc2nc3cc(S(=O)(=O)N4CCOCC4)ccc3o2)cc1,12%,1%
CC1CCN(C(=O)Cn2c(=O)n(Cc3ccc4c(c3)OCO4)c(=O)c3ccccc32)CC1,-16%,0%
COc1cc(-c2noc(-c3ccc(N(C)C)c([N+](=O)[O-])c3)n2)cc(OC)c1OC,25µM*,-7%
O=C(COC(=O)c1cc(-c2ccc(Cl)s2)nc2ccccc12)NCc1ccco1,13%,20µM*
CCn1c2ccccc2c2nnc(SCCN3CCCCC3)nc21,-1%,-7%
COc1cccc(-n2cc(C(=O)Nc3cc(OC)c(OC)c(OC)c3)c3ccccc3c2=O)c1,-7%,0%
Cc1ccc(N(Cc2cccs2)C(=O)Nc2cccc(Cl)c2)cc1,-5%,-4%
Cc1ccc(S(=O)(=O)N(Cc2nc(-c3cccc(C)c3)no2)C2CCCCC2)cc1,-29%,-5%
CCOc1ccc(NC(=O)C2CC(=O)N(CC)C(=Nc3ccc4c(c3)OCO4)S2)cc1 (centres undefined),-10%,-3%
Cc1ccc(Cl)cc1Nc1nc(-c2sc(NC(=O)c3ccco3)nc2C)cs1,25µM*,-3%
CC(=O)NC(=S)Nc1ccc(NC(=O)c2cccs2)cc1,-10%,1%
COc1ccccc1NC(=O)C1=C(C)Nc2nc(SCc3ccccc3)nn2C1c1cccs1 (centres undefined),13%,1%
CCOC(=O)c1c(NC(C)=O)sc2c(O)cccc12,3%,-4%
COc1cc(/C=N/NC(=O)CNC(=O)c2ccccc2)ccc1OC(=O)c1cccs1,0%,-6%
CCOc1ccc(NCc2nnc(SCC(=O)Nc3nc(-c4ccccc4)cs3)n2-c2ccccc2)cc1,25µM*,1%
O=C(O)C[SH+]CC(=O)O.O=C(O)C[SH+]CC(=O)O.[Cu],5%,4%
Cc1ccc(C(=O)c2sc(Nc3ccccc3F)c(S(=O)(=O)c3ccccc3)c2N)c(C)c1,6.3µM*,-3%
Cc1ccc(-c2nc(CS(=O)CC(=O)N3CCN(c4ccc(Cl)cc4)CC3)c(C)o2)cc1 (centres undefined),14%,-3%
O=C(Nc1nc2ccccc2s1)c1cc(-c2ccco2)nc2ccccc12,-26%,-12%
COc1ccc(/C=C/c2ccncc2)c2ccccc12,-1%,-3%
CCOc1cc(/C=N/NC(=O)CSc2nnc(C)s2)ccc1OCc1ccccc1Cl,14%,-2%
O=c1[nH]c2cc3c(cc2cc1CN(Cc1ccccc1)Cc1nnnn1Cc1ccco1)OCCO3,8%,-14%
CCOc1cccc(CC(=O)N2CCc3c([nH]c4ccccc34)C2c2ccc(Cl)cc2)c1OCC (centres undefined),20µM*,3%
O=C(Nc1ccc2oc(-c3ccccc3)nc2c1)c1ccc2ccccc2c1,6%,-1%
SMILES,Cruzain inh noDet,Cruzain inh Det
CCOC(=O)c1c(-c2ccccc2)csc1NC(=S)NC,-3%,-14%
COC(=O)c1ccccc1NC(=O)CN1C(=O)COc2ccccc21,-10%,-2%
N#CCCN/N=C(\Cc1nc2ccccc2[nH]1)c1ccccc1,-5%,0%
CCc1c(C)sc2c1CCN(C(=O)Nc1cc(Cl)c(OC)cc1OC)C2c1ccccc1 (centres undefined),6.3µM*,-1%
COC(=O)c1c(NC(=O)CSc2nnnn2-c2ccccc2)sc2c1CCC(C)C2 (centres undefined),20µM*,-1%
COc1ccc(CCNC(=O)CCc2c(C)nc3cc(-c4ccccc4OC)nn3c2C)c(OC)c1,?,-9%
O=C(Nc1cc(-c2ccc(F)c(F)c2)no1)c1ccccc1F,25µM*,-3%
CC(=O)N1c2ccc(S(=O)(=O)NCC3CCC(C(=O)Nc4cccc(F)c4)CC3)cc2CC1C (centres undefined),12%,-2%
Cn1nnc2c(N3CCN(c4ccc(F)cc4)CC3)ncnc21,?,-5%
Cc1ccccc1Cc1c(C)nc2c(C(=O)NCc3ccc4c(c3)OCO4)cnn2c1C,-23%,-18%
Cc1ccc2[nH]c3c(c2c1)CC/C(=C/c1ccccc1)C3=O,13µM*,4%
Cc1ccsc1/C=C1\Oc2cc(OCC(=O)c3ccccc3)ccc2C1=O,13µM*,-5%
C(=C\c1nc(-c2ccccc2)oc1Nc1ccc2ccccc2c1)/c1ccccc1,25µM*,3%
COc1ccc(-c2c3c(nc4sc5c(=O)[nH]c(C)nc5c24)CCC3)cc1,-27%,2%
CCc1ccc(-c2nc(SCC(=O)NCCOC)c(-c3ccc(C)cc3)[nH]2)cc1,-1%,0%
COc1ccc(S(=O)(=O)Nc2ccccc2C(=O)Nc2nc(-c3ccc(F)cc3)cs2)cc1OC,20µM*,-14%
O=C(CSCn1nnc2c(=O)[nH]c(Cc3ccc(F)cc3)nc21)Nc1cccc(C(F)(F)F)c1,9%,-4%
COc1ccc(NC(=O)c2ccc3nc(-c4ccccc4)c(-c4ccccc4)nc3c2)c(OC)c1,-19%,2%
Cc1ccc(-c2noc(-c3nnn(CC(=O)Nc4cccc(C(F)(F)F)c4)c3N)n2)cc1,0%,-3%
Cc1ccc(NC(=O)CSc2cn(CC(=O)N3CCOCC3)c3ccccc23)cc1Cl,?,-4%
CCc1ccc(NCCC(=O)c2ccc(Br)cc2)cc1,1%,-5%
CCc1cccc(C)c1NC(=O)CN1C(=O)c2ccccc2Sc2ncccc21,?,-3%
CCc1cccc(C)c1NC(=O)CSc1nc2ccccc2nc1Cc1ccccc1,-3%,3%
COc1ccc(Cl)cc1NC(=O)CN1c2ccccc2S(=O)(=O)c2ccccc21,20µM*,-9%
CCC(C(=O)NCCc1ccc(OC)c(OC)c1)n1nc(C)c2sc3ccccc3c2c1=O (centres undefined),?,-12%
SMILES,Cruzain inh noDet,Cruzain inh Det
O=C1CN(C(=O)COC(=O)Cc2ccsc2)c2ccccc2N1,-3%,-2%
COc1cccc(NC(=O)C(OC(=O)/C=C/c2ccc3c(c2)OCO3)c2ccccc2)c1 (centres undefined),20µM*,-5%
CN(C)c1ccc(-c2noc(-c3ccccc3O)n2)cc1,25µM*,22µM*
COc1cccc(NC(=O)Cn2c(=O)n(CCc3ccc(OC)c(OC)c3)c(=O)c3ccccc32)c1,5%,-6%
CCc1ccc(Cc2cnc(NC(=O)c3ccc4c(c3)CC(c3ccccc3)OC4=O)s2)cc1 (centres undefined),?,0%
CCc1ccc(-c2csc3[n+]2CCN3C(C)=O)cc1,-21%,18µM*
Cc1ccc(NCc2cc3cc4c(cc3n(CC(=O)Nc3ccc(C)cc3)c2=O)OCCO4)cc1,?,-7%
Cc1cccc(C)c1NCc1nnc(SCC(=O)Nc2nc(-c3ccccc3)cs2)n1-c1ccccc1,?,-1%
O=C1C(NS(=O)(=O)c2cccs2)=C(N2CCN(c3cccc(Cl)c3)CC2)C(=O)c2ccccc21,13µM*,-2%
COc1ccccc1[C@H]1C(c2ccc(F)cc2)=NN(c2ccccc2)[C@@H]1CO,32µM*,-1%
CCOc1ccc(CN2C(=O)c3ccccc3Sc3ccc(C(=O)NC4CCC(C)CC4)cc32)cc1 (centres undefined),5µM*,-5%
Cc1nnc(N/N=C/c2ccc(O)c([N+](=O)[O-])c2)[nH]c1=O,-3%,-4%
Cn1c(=O)c2c(ncn2CC(=O)Nc2cccc(Cl)c2Cl)n(C)c1=O,?,28µM*

# Bioassay records (PubChem)
